According to the supplement of paper PMC10849652:
Targets with a hit are over-represented here; the source holds about 8,800 in all. About 0.5% of all pairs of compound and target were hits.

Assays:
Experiment in all cases: log2 fold change, soluble protein after heating vs DMSO (PISA); higher = thermal stabilisation; K562 lysate, 10 uM; active = over 0.2 and 3.5 SD of the protein, either way, in both replicates (recomputed)
vemurafenib = compound: CCCS(=O)(=O)Nc1ccc(F)c(C(=O)c2c[nH]c3ncc(-c4ccc(Cl)cc4)cc23)c1F [vemurafenib]
Method in brief: (§1)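 A 30 min treatment with 10 μM compound was applied to crude K562 extract at 1 mg/mL protein in PBS pH 7.4 with 1 mM MgCl2. Heating for 3 min spanned 48°C-58°C, after which aliquots were pooled, adjusted to 0.5% NP-40 at 4°C and spun at 21,000xg for 90 min. TMTpro 16plex LC-MS/MS of the supernatant, with channel sums equalised, gave values recorded as log-two fold change in thermal stability against solvent controls, from duplicates.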

[1] = compound: CCCS(=O)(=O)Nc1ccc(F)c(C(=O)c2c[nH]c3ncc(Cl)cc23)c1F
Method in brief: as §1

barasertib = compound: CCN(CCCOc1ccc2c(Nc3cc(CC(=O)Nc4cccc(F)c4)[nH]n3)ncnc2c1)CCOP(=O)(O)O [barasertib]
Method in brief: as §1

[2] = compound: CC[C@@H]1C(=O)N(C)c2cnc(Nc3ccc(C(=O)NC4CCN(C)CC4)cc3OC)nc2N1C1CCCC1
Method in brief: as §1

volasertib = compound: CC[C@@H]1C(=O)N(C)c2cnc(Nc3ccc(C(=O)N[C@H]4CC[C@H](N5CCN(CC6CC6)CC5)CC4)cc3OC)nc2N1C(C)C [volasertib]
Method in brief: as §1

[3] = compound: CCn1c(C(=O)N(C2CC2)C2CC2)cc2c3c(ncn3C)c(Nc3cc(C)n(C)n3)nc21
Method in brief: as §1

[4] = compound: CCn1cc(-c2ccnc3[nH]c(-c4cccc(CN(C)C)c4)cc23)c(-c2ccc(NC(=O)N(C)C)cc2)n1
Method in brief: as §1

[5] = compound: CN1CCC(CNc2ccc3ncc(-c4cccc(OC(F)(F)F)c4)n3n2)CC1
Method in brief: as §1

saracatinib = compound: CN1CCN(CCOc2cc(OC3CCOCC3)c3c(Nc4c(Cl)ccc5c4OCO5)ncnc3c2)CC1 [saracatinib]
Method in brief: as §1

sotrastaurin = compound: CN1CCN(c2nc(C3=C(c4c[nH]c5ccccc45)C(=O)NC3=O)c3ccccc3n2)CC1 [sotrastaurin]
Method in brief: as §1

alvocidib = compound: CN1CC[C@H](c2c(O)cc(O)c3c(=O)cc(-c4ccccc4Cl)oc23)[C@H](O)C1 [alvocidib]
Method in brief: as §1

Tubastatin A = compound: CN1CCc2c(c3ccccc3n2Cc2ccc(C(=O)NO)cc2)C1 [Tubastatin A]
Method in brief: as §1

[6] = compound: CNC(=O)C1=CC=CC=C1NC2=NC(=NC=C2Cl)NC3=C(C=C(C=C3)N4CCOCC4)OC
Method in brief: as §1

defactinib = compound: CNC(=O)c1ccc(Nc2ncc(C(F)(F)F)c(NCc3nccnc3N(C)S(C)(=O)=O)n2)cc1 [defactinib]
Method in brief: as §1

[7] = compound: CNc1nc(-c2ccc3c(N)n[nH]c3c2)cc(N2C[C@@H](C(=O)NC3CCCCC3)CC[C@H]2C)n1
Method in brief: as §1

encorafenib = compound: COC(=O)N[C@@H](C)CNc1nccc(-c2cn(C(C)C)nc2-c2cc(Cl)cc(NS(C)(=O)=O)c2F)n1 [encorafenib]
Method in brief: as §1

[8] = compound: COC(=O)[C@H](CCSC)NC(=O)C1=C(C=C(C=C1)NC[C@H](CS)N)C2=CC=CC=C2
Method in brief: as §1

alisertib = compound: COc1cc(Nc2ncc3c(n2)-c2ccc(Cl)cc2C(c2c(F)cccc2OC)=NC3)ccc1C(=O)O [alisertib]
Method in brief: as §1

[9] = compound: COc1cc2nc(-c3cc(F)ccc3O)nc(N[C@@H]3CNC[C@H]3C(C)(C)O)c2cc1OC
Method in brief: as §1

gefitinib = compound: COc1cc2ncnc(Nc3ccc(F)c(Cl)c3)c2cc1OCCCN1CCOCC1 [gefitinib]
Method in brief: as §1

Measured: log2 fold change

YES1 (UniProt P07947)
Sequence of UniProt P07947 (P07947 whole entry, looked up): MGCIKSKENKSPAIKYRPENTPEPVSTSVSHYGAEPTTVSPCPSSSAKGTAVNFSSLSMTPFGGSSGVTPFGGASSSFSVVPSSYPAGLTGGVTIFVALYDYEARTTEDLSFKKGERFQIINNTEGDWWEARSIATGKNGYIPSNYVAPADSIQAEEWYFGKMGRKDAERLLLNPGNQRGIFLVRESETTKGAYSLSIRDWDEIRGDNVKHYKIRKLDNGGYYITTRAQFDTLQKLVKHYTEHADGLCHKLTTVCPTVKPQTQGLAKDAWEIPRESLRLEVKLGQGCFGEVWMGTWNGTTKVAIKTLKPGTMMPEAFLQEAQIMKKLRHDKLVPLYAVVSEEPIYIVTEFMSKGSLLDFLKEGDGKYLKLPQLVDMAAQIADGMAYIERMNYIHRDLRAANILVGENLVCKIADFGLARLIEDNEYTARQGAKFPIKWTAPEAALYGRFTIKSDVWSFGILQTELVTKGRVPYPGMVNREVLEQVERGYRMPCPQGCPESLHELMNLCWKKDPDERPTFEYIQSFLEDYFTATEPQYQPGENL
inactive: vemurafenib 0.068 | [1] 0.088 | barasertib 0.334 | [2] -0.086 | volasertib -0.205 | [3] -0.106 | [4] -0.146 | [5] -0.007 | saracatinib 0.331 | sotrastaurin -0.084 | alvocidib -0.065 | Tubastatin A 0.171 | [6] -0.003 | defactinib -0.228 | [7] -0.094 | encorafenib -0.009 | [8] -0.024 | alisertib 0.049 | [9] 0.087 | gefitinib -0.13

XPNPEP1 isoform 3 (UniProt Q9NQW7)
inactive: vemurafenib 0.001 | [1] 0.015 | barasertib 0.008 | [2] -0.044 | volasertib -0.054 | [3] 0.014 | [4] -0.022 | [5] 0.019 | saracatinib -0.001 | sotrastaurin -0.016 | alvocidib -0.018 | Tubastatin A 0.011 | [6] 0.029 | defactinib -0.001 | [7] -0.045 | encorafenib 0.001 | alisertib -0.002 | [9] 0.002 | gefitinib 0.002
active: [8] 0.613

UNC13D (UniProt Q70J99)
inactive: vemurafenib 0.039 | [1] 0.027 | barasertib 0.024 | [2] -0.073 | volasertib -0.083 | [3] 0.012 | [4] 0.026 | [5] -0.015 | saracatinib 0.05 | sotrastaurin -0.022 | alvocidib 0.015 | Tubastatin A -0.117 | [6] 0.014 | defactinib 0.026 | [7] -0.035 | encorafenib 0.059 | [8] 0.054 | alisertib -0.005 | [9] 0.001 | gefitinib -0.034

VPS4A (UniProt Q9UN37)
inactive: vemurafenib 0.096 | [1] -0.006 | barasertib 0.014 | [2] -0.063 | volasertib -0.09 | [3] 0.054 | [4] -0.12 | [5] -0.036 | saracatinib 0.027 | sotrastaurin 0.056 | alvocidib -0.004 | Tubastatin A -0.16 | [6] 0.025 | defactinib 0.01 | [7] -0.1 | encorafenib -0.004 | [8] 0.138 | alisertib 0 | [9] -0.004 | gefitinib -0.025

USP9X (UniProt Q93008)
inactive: vemurafenib -0.013 | [1] 0.014 | barasertib 0.038 | [2] -0.065 | volasertib -0.053 | [3] 0.033 | [4] -0.042 | [5] -0.036 | saracatinib 0.03 | sotrastaurin 0.007 | alvocidib -0.009 | Tubastatin A -0.114 | [6] 0.016 | defactinib 0.026 | [7] -0.04 | encorafenib 0.007 | [8] 0.023 | alisertib 0.016 | [9] 0.013 | gefitinib 0.002

XPO6 (UniProt Q96QU8)
inactive: vemurafenib 0.033 | [1] 0.013 | barasertib 0.062 | [2] -0.03 | volasertib -0.058 | [3] -0.049 | [4] 0.448 | [5] 0.071 | saracatinib -0.007 | sotrastaurin 0 | alvocidib -0.058 | Tubastatin A -0.09 | [6] -0.048 | defactinib -0.025 | [7] -0.05 | encorafenib -0.006 | [8] 0.021 | alisertib 0.036 | [9] 0.031 | gefitinib 0.067

XPO5 (UniProt Q9HAV4)
inactive: vemurafenib -0.006 | [1] 0.005 | barasertib 0.022 | [2] -0.028 | volasertib -0.062 | [3] 0.027 | [4] -0.043 | [5] -0.041 | saracatinib 0.011 | sotrastaurin 0.007 | alvocidib 0.025 | Tubastatin A -0.184 | [6] -0.014 | defactinib -0.002 | [7] -0.019 | encorafenib 0.021 | [8] 0.012 | alisertib -0.004 | [9] 0 | gefitinib 0.013

VPS13C (UniProt Q709C8)
Sequence of UniProt Q709C8 (Q709C8 whole entry, looked up): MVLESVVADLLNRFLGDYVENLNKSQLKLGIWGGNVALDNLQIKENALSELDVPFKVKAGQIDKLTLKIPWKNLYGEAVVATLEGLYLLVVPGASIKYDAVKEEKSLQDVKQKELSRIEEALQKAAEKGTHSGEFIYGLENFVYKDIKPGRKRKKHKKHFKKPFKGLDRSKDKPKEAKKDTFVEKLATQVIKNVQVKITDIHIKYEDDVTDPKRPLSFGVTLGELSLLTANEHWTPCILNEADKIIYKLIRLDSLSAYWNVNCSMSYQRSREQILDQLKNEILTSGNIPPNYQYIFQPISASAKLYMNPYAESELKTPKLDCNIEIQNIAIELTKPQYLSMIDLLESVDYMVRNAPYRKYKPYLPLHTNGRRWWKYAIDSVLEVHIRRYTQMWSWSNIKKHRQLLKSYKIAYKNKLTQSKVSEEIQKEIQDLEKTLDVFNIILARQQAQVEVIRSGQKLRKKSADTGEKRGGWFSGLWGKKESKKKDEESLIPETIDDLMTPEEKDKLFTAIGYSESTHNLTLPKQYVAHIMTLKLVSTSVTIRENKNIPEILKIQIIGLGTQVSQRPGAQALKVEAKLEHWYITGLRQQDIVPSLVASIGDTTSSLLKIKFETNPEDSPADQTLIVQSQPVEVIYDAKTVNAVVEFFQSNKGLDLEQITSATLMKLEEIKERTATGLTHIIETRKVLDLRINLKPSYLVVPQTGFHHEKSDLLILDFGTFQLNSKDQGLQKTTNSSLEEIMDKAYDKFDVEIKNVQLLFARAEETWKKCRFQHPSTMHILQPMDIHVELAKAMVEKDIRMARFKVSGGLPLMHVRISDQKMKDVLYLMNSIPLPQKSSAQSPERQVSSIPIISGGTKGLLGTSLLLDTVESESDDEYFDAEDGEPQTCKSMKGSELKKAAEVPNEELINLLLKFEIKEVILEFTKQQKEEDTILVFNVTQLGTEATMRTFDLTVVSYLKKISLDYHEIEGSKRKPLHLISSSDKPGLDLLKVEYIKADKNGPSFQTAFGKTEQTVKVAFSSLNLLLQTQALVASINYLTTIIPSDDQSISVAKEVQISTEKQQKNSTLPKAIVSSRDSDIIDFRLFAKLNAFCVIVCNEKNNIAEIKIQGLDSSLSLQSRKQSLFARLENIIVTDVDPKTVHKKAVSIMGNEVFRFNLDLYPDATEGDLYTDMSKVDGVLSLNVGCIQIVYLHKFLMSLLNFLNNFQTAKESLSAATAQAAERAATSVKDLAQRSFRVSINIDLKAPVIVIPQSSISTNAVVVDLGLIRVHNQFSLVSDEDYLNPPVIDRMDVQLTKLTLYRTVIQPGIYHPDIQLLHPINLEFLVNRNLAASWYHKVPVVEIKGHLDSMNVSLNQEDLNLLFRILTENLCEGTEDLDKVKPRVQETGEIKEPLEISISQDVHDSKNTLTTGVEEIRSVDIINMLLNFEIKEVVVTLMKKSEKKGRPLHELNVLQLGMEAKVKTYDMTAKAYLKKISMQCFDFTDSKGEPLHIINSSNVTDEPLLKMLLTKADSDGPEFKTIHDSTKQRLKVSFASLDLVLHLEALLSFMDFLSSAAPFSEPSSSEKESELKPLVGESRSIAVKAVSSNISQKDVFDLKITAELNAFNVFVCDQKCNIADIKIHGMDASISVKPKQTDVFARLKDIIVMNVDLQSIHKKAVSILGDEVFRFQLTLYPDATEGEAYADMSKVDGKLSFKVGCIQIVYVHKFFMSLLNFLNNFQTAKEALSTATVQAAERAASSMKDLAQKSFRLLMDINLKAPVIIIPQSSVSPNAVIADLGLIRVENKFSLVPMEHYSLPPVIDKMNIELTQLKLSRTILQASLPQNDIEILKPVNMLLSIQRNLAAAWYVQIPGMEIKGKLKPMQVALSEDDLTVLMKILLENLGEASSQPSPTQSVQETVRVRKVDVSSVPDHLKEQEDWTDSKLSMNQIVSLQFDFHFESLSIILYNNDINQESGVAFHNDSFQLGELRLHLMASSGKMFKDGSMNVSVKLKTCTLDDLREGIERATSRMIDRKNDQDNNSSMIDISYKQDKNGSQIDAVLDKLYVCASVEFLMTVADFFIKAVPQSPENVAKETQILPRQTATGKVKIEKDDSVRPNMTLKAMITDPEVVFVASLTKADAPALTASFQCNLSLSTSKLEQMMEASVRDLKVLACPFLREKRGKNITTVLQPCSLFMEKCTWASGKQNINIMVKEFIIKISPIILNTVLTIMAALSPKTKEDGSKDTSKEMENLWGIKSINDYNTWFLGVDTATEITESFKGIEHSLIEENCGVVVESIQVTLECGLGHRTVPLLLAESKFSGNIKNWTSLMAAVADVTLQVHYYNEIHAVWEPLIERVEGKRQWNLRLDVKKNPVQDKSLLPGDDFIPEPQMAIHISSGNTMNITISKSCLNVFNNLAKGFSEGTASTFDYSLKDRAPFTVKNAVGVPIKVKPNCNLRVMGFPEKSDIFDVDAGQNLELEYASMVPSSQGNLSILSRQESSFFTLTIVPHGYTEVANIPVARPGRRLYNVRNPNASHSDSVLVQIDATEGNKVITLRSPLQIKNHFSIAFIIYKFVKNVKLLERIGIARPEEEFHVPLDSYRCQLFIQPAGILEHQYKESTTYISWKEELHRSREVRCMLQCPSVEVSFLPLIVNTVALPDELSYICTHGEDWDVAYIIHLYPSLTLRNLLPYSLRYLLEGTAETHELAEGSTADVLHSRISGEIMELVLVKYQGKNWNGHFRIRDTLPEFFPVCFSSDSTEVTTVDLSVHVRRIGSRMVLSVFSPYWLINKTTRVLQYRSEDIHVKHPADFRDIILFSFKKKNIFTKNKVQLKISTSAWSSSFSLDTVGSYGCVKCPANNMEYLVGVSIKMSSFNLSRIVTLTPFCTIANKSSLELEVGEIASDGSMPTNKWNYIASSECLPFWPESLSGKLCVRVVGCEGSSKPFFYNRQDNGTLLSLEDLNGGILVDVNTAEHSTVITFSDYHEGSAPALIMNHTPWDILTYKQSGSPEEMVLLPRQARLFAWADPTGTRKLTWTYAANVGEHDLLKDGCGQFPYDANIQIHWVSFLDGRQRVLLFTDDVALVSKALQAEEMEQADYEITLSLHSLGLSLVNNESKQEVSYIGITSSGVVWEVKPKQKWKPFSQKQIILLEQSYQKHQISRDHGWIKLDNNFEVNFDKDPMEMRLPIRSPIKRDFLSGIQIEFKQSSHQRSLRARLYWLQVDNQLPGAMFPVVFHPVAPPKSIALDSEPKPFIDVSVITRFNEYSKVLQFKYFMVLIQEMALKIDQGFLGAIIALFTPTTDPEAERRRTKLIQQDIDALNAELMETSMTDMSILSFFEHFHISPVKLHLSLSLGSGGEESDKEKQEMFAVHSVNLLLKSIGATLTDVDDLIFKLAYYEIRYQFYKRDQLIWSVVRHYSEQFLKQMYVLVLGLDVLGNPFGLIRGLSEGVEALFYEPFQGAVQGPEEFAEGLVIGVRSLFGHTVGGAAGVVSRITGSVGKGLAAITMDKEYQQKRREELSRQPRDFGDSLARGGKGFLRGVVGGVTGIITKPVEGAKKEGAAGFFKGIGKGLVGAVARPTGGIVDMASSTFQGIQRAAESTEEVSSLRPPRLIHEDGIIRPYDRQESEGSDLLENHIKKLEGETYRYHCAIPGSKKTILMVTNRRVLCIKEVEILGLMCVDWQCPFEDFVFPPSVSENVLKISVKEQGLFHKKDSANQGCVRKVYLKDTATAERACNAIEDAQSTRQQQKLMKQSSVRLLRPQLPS
inactive: vemurafenib 0.018 | [1] 0.028 | barasertib 0.12 | [2] 0.112 | volasertib -0.017 | [3] -0.01 | [4] 0 | [5] 0.02 | saracatinib 0.028 | sotrastaurin 0.026 | alvocidib 0.008 | Tubastatin A 0.034 | [6] 0.002 | defactinib 0.014 | [7] 0.023 | encorafenib 0.192 | [8] -0.131 | alisertib 0.111 | [9] 0.157 | gefitinib 0.131

YEATS4 (UniProt O95619)
Sequence of UniProt O95619 (O95619 whole entry, looked up): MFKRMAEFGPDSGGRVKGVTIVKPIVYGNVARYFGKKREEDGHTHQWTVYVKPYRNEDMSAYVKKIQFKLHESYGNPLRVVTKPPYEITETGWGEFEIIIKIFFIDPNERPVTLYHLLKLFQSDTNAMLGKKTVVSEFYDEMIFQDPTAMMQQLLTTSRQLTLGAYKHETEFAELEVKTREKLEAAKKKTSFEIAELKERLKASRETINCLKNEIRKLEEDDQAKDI
active: [4] 0.746 | alisertib 0.315
inactive: vemurafenib -0.032 | [1] 0.003 | barasertib 0.05 | [2] 0.045 | volasertib -0.028 | [3] 0.014 | [5] 0 | saracatinib 0.031 | sotrastaurin 0.022 | alvocidib 0.105 | Tubastatin A 0.004 | [6] 0.012 | defactinib 0.007 | [7] -0.054 | encorafenib -0.004 | [8] -0.062 | [9] -0.008 | gefitinib -0.064

ZNF451 (UniProt Q9Y4E5)
inactive: vemurafenib -0.013 | [1] 0.02 | barasertib 0.019 | [2] 0.066 | volasertib -0.063 | [3] -0.022 | [4] -0.047 | [5] -0.048 | saracatinib 0.039 | sotrastaurin 0.002 | alvocidib -0.011 | Tubastatin A -0.121 | [6] 0.027 | defactinib 0 | [7] -0.014 | encorafenib -0.03 | [8] 0.07 | alisertib 0.008 | [9] -0.012 | gefitinib -0.009

UNC45A (UniProt Q9H3U1)
inactive: vemurafenib 0.013 | [1] 0.012 | barasertib 0.018 | [2] -0.022 | volasertib -0.039 | [3] 0.025 | [4] 0.02 | [5] -0.081 | saracatinib 0.017 | sotrastaurin -0.001 | alvocidib -0.017 | Tubastatin A -0.146 | [6] 0 | defactinib 0.018 | [7] -0.011 | encorafenib -0.003 | [8] 0.044 | alisertib 0.006 | [9] 0.001 | gefitinib -0.02

ZFYVE19 (UniProt Q96K21)
Sequence of UniProt Q96K21 (Q96K21 whole entry, looked up): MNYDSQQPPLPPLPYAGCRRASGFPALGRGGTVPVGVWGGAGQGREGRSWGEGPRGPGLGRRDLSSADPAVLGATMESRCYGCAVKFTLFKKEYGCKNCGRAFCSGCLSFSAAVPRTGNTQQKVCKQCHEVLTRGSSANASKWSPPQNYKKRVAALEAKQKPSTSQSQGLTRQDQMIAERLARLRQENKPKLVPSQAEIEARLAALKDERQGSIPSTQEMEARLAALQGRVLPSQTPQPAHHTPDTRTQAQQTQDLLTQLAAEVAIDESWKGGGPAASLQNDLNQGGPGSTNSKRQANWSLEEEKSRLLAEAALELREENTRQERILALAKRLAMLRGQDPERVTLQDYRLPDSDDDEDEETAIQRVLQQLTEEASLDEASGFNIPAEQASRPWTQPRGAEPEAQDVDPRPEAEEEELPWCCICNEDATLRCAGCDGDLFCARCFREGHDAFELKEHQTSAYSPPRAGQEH
inactive: vemurafenib 0 | [1] 0.02 | barasertib 0.016 | [2] 0.077 | volasertib 0.023 | [3] 0.006 | [5] 0.126 | saracatinib -0.027 | sotrastaurin 0.013 | alvocidib -0.141 | Tubastatin A 0.026 | [6] -0.037 | defactinib -0.002 | [7] 0.008 | encorafenib -0.001 | [8] -0.04 | alisertib 0.008 | [9] 0 | gefitinib 0.019
active: [4] -0.232

USP3 (UniProt Q9Y6I4)
inactive: vemurafenib 0.041 | [1] -0.007 | barasertib 0.008 | [2] 0.023 | volasertib -0.012 | [3] -0.011 | [4] 0.064 | [5] -0.041 | saracatinib 0.011 | sotrastaurin 0.011 | alvocidib 0.002 | Tubastatin A -0.154 | [6] -0.046 | defactinib 0.013 | [7] -0.024 | encorafenib 0.03 | [8] 0.022 | alisertib -0.008 | [9] 0.028 | gefitinib -0.005

UPF3B (UniProt Q9BZI7)
inactive: vemurafenib 0.027 | [1] 0.01 | barasertib -0.006 | [2] 0.026 | volasertib 0.004 | [3] -0.019 | [5] 0.031 | saracatinib 0.005 | sotrastaurin -0.019 | alvocidib -0.105 | Tubastatin A -0.001 | [6] 0.023 | defactinib -0.015 | [7] 0.011 | encorafenib 0.011 | [8] 0.049 | alisertib 0.021 | [9] -0.021 | gefitinib -0.038
active: [4] -0.231

UTP18 (UniProt Q9Y5J1)
inactive: vemurafenib -0.011 | [1] 0.067 | barasertib -0.036 | [2] 0.057 | volasertib -0.069 | [3] 0.024 | [4] -0.004 | [5] -0.042 | saracatinib 0.031 | sotrastaurin 0.012 | alvocidib 0.009 | Tubastatin A -0.05 | [6] 0.075 | defactinib -0.086 | [7] -0.049 | encorafenib -0.028 | [8] 0.006 | alisertib -0.032 | [9] -0.05 | gefitinib -0.046

WDR20 isoform 7 (UniProt Q8TBZ3)
inactive: vemurafenib 0.047 | [1] 0 | barasertib 0.087 | [2] 0.054 | volasertib -0.039 | [3] -0.017 | [4] 0.039 | [5] -0.039 | saracatinib 0.065 | sotrastaurin -0.036 | alvocidib -0.041 | Tubastatin A -0.035 | [6] 0.02 | defactinib -0.049 | [7] -0.13 | encorafenib 0.078 | [8] -0.114 | alisertib 0.175 | [9] -0.002 | gefitinib -0.149
